# Measured values from PubChem BioAssay AID463193 (University of Pittsburgh Molecular Library Screening Center, 2010).
# The campaign covered roughly 190,000 compounds. About 1,900 (1%) were called active. The sample holds actives, similar compounds and a random draw of the others, so the mix is not that of the screen.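 How the source made its calls: active means percentage of spot-positive cells more than 3 SD above its plate mean, without a fluorescence outlier flag or 80% toxicity; inconclusive means no clear call, values can overlap the other calls; inactive means the rest.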
# Assay: autophagy modulators in MEF cells, primary screen, imaging, high-content, MEF GFP-LC3 (AID 463193);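 on % cells with GFP-LC3 spots: spot-positive cell cutoff set from DMSO-treated cells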;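 on toxicity: cell loss after 18 h compound exposure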
# Settings: MEF GFP-LC3 puncta imaging, at 10 µM; % cells with GFP-LC3 spots: stronger effect = higher value; toxicity: measured here: cell loss, nuclei count
SMILES,% cells with GFP-LC3 spots,toxicity [%]
CCCCn1c(N)c(N2CCOCC2)c(=O)n(CC(=O)NCCc2ccccc2)c1=O,1.7% (inactive),10.6
CCOC(=O)C1CCCN(C(=O)c2cncc(Br)c2)C1 (stereo unspecified),9.51% (inactive),4.79
COc1ccc(Nc2nc(-c3ccccc3)cs2)cc1,11.9% (inactive),-34.3
CCN1CCN(C(=O)c2ccc(CN(c3ccc(C)c(C)c3)S(C)(=O)=O)cc2)CC1,5.04% (inactive),-26.7
COCCCNCCOCCOc1ccc(Cl)cc1Br,5.65% (inactive),4.08
Cc1c(CN2CCC(CO)(CCOc3ccccc3)CC2)[nH]c2ccc(Cl)cc12,14.1% (inactive),-12.9
O=C(/C=C/c1ccc(Cl)cc1)Nc1ccc(Br)cn1,20.4% (inactive),30.5
CCOC(=O)c1sc(NC(=O)CSc2nc(O)c(Cc3ccccc3)c(=O)[nH]2)nc1C,4.28% (inactive),-1.5
O=C(NC(Nc1nc2ccc([N+](=O)[O-])cc2s1)(C(F)(F)F)C(F)(F)F)c1ccccc1,31.8% (active),57.9
O=c1c2ccccc2nc(CSc2nnnn2-c2ccccc2)n1-c1ccccc1,39.8% (active),-13.7
Fc1cccc2ncnc(OCc3ccccc3)c12,3.59% (inactive),-3.11
CCc1nnc(NS(=O)(=O)c2ccc(NC(=S)NC(=O)/C=C/c3cccs3)cc2)s1,5.75% (active),7.01
CN=c1scc(-c2cc(OC)ccc2OC)n1/N=C/c1c(C)[nH]c2ccccc12,8.49% (inactive),3.61
COc1ccc(OC)c(S(=O)(=O)NCCC(C)C)c1,7.62% (inactive),7.42
COc1cccc(C(=O)N2CCCC(CCC(=O)NCc3ccc(F)c(F)c3)C2)c1 (stereo unspecified),3.38% (inactive),5.82
COc1ccc(-c2[nH]ncc2CN(C)Cc2cccnc2)c(F)c1,3.28% (inactive),15.9
Cc1ccc2nc(SCc3nnc(-c4ccccc4[N+](=O)[O-])o3)c(C#N)cc2c1,85.6% (active),21.6
COc1ccc(C)c(Cn2c(-c3nonc3N)nc3ccccc32)c1,25% (active),49.2
Cc1ccc2nc(-c3ccccn3)cc(C(=O)Nc3ccc4c(c3)OCO4)c2c1,4.19% (inactive),13.2
O=C(c1ccc(-n2cnnn2)cc1)N1CCN(C(c2ccccc2)c2ccccc2)CC1,1.42% (inactive),13.6
COc1ccc(NC(=O)COC(=O)c2ccncc2)c(OC)c1,4.41% (inactive),21.4
O=C(CSc1nc(-c2ccco2)cc(C(F)(F)F)n1)N1CCc2ccccc2C1,0.274% (inactive),-3.54

SMILES,% cells with GFP-LC3 spots,toxicity [%]
COc1cccc(NC(=S)N(CCc2c(C)[nH]c3ccccc23)Cc2ccco2)c1,9.78% (inactive),16.6
COc1ccc2cc(-c3[nH]ncc3CNCCn3nc(C)cc3C)ccc2c1,16.9% (inactive),22
Cc1ccc(OCC(=O)Nc2ccc(-c3nc4ncccc4o3)cc2)cc1,13.3% (inactive),-0.528
N#C/C(=C\C1=C(N2CCOCC2)C(=C\c2ccccc2)/CC1)C(=O)Nc1ccccc1F,94.8% (active),9.15
O=C(CSc1nc2ccccc2c(=O)n1CCCO)N1CCc2ccccc21,7.69% (inactive),-0.286
CCN(CC)S(=O)(=O)c1cc([N+](=O)[O-])ccc1NNC(=O)Nc1ccccc1,2.34% (inactive),-10.5
Fc1cc(Br)ccc1NC(=S)Nc1cccnc1,4.97% (inactive),-1.9
COc1ccc2c(c1)CCc1c(C(=O)Nc3c(C)n(C)n(-c4ccccc4)c3=O)noc1-2,10.1% (inactive),17.1
CCN1C(=O)/C(=C\N2CCN(c3ccccc3)CC2)SC1=S,1.26% (inactive),-4.66
Cc1ccc(NC(=O)C(=O)NCc2ccc(/C=N/NC(=O)c3c(C)nc4cc(C)ccn34)o2)cc1,7.6% (inactive),-9.46
CCC(=O)c1ccc(OCC(O)CN2CCN(c3cccc(C(F)(F)F)c3)CC2)cc1 (stereo unspecified),13.1% (active),8.02
O=C(O)COc1ccc(/C=N/O)cc1Br,17% (inactive),9.84
O=C(Nc1ccc(Br)cn1)c1ccc([N+](=O)[O-])cc1Cl,25.9% (inactive),12.1
Cc1cn(C)c(=O)n(C)c1=O,8.58% (inactive),10.3
COc1ccc(N2CCN(c3ccc([N+](=O)[O-])cc3Cl)CC2)cc1,3.9% (inactive),14.4
CCOC(=O)C1CCCN(C(=O)C2CCN(c3nnc(-n4cccc4)s3)CC2)C1 (stereo unspecified),15.3% (active),6.19
O=[N+]([O-])c1ccc(Sc2n[nH]c(-c3ccco3)n2)nc1,0% (inactive),4.9
CCOC(=O)NNC(=O)c1ccc(Cl)cc1,2.34% (inactive),8.61
CC1=CC(C)(C)Nc2ccc(OC(=O)CN3C(=O)C4CCCCC4C3=O)cc21 (stereo unspecified),8.28% (inactive),24.4
CCc1nnc(NS(=O)(=O)c2ccc(NC(=S)NC(=O)c3cccs3)cc2)s1,5.87% (inactive),-9.89
CN(C)c1ccc(-n2cccc2/C=C2/SC(=Nc3ccc(F)cc3)NC2=O)cc1,93.2% (active),-20.2
